The list is not random: actives were taken first. Their share in the collection is about 21%.
IL-1B inflam inh: blocks inflammasome-driven IL-1 beta release | 360,000 compounds, 4.7% hits | THP-1 LPS/ATP IL-1B secretion, AlphaLISA, 16 h; hits give low values | AID 743279 | activity change, % at 57.5 µM; in the data active = activity change below about -50%; inconclusive = mostly about -30% to -49%; also: % is scaled to controls: 0 for no effect and ±100 for the full control effect
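Secreted IL-1B measured by AlphaLISA bead assay after 16 h compound exposure of THP-1 cells; compounds (final up to 57.5 uM) added 1 h before LPS (250 ng/mL) and ATP (1.25 mM) stimulation; lower signal means less secretion.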
TDP1 cell noCPT: qHTS for Inhibitors of human tyrosyl-DNA phosphodiesterase 1 (TDP1): qHTS in cells in absence of CPT | DT40 Tdp1-/- hTDP1 cells, no CPT, ATP luminescence, 48 h | Potency, µM (doses to about 46.2 µM), inactives show at the highest dose activity change, negative = growth inhibition, hits mostly inhibitors | 420,000 compounds, 15% hits; also: potency is read from the fitted curve at half-maximal effect; % is scaled to controls: 0 for no effect and ±100 for the full control effect; nearly all actives have a fitted effect of over 55% in size
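Readout: luminescence from CellTiter-Glo after 30 min in the dark at RT. Cells: DT40 Tdp1-/- with stable hTDP1, 400/well. Exposure: compounds alone, ≥48 hr, 37 °C.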
DRD3 agonist: activates the human D3 dopamine receptor. D3R DiscoveRx beta-arrestin cells, luminescence, 90 min. 410,000 compounds, 0.58% hits. max activation, %. P35462. AID 652048; in the data active = max activation above about 30%; also: 0% is about no effect
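Agonist mode: compounds and dopamine controls were applied to plated cells for 90 min at 37 degrees C after an overnight attachment at 1500 cells/well. Luminescent read-out followed 30 - 60 minutes at room temperature with DiscoveRx detection reagent.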
ClpP mod: qHTS Assay for Activators of ClpP. purified B. subtilis ClpP, FRET peptide cleavage, 20 min. Potency, µM (series often up to 57.5 µM), for inactives: top-dose activity change, negative = active. 340,000 compounds, 1.9% hits; active = well fitted falling curve with a large enough effect; inconclusive = small, poorly fitted or top-dose-only effect; inactive = no such curve, though single readings can be large or run the other way; also: potency is read from the fitted curve at half-maximal effect; the source files actives as falling curves though it sought activators and does not explain the sign; nearly all actives have a fitted effect of over 65% in size
Target sequence (P80244 whole entry, looked up): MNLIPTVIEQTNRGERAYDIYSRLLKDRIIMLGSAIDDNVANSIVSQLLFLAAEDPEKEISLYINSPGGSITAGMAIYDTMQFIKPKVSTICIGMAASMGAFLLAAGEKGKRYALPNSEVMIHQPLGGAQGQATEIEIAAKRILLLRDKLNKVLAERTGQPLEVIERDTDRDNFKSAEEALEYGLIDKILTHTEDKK
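Purified B. subtilis ClpP, 10 microg/mL final in Tris/HCl pH8 with KCl, BSA, glycerol and Tween-20, cleaved an Abz/nitrotyrosine-quenched decapeptide. Fluorescence (ex 320, em 430) was read at 0 and 20 min at room temperature. Delta was normalized to 5.8 microM ADEP and DMSO/no-enzyme controls.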
DT40 TDP1 CPT: growth inhibition of DT40 Tdp1-/-;hTDP1 cells with camptothecin (screen for TDP1 inhibitors). chicken DT40 Tdp1-/-;hTDP1 cells + 20 nM CPT, ATP luminescence, 48 h. Potency, µM (top dose mostly 46.2 µM), inactives show at the top dose activity change, negative = growth inhibition, usual class: inhibitors. 420,000 compounds, 12% hits. AID 686979; also: potency is read from the fitted curve at half-maximal effect; % is scaled to controls: 0 for no effect and ±100 for the full control effect; nearly all actives have a fitted effect of over 55% in size
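Cell growth measured by CellTiter-Glo luminescence after a minimum 48 h, 37 C compound exposure with 20 nM CPT in Tdp1-knockout DT40 cells stably expressing hTDP1, seeded 400/well; qHTS titration format.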
D3 antag: blocks the human D3 dopamine receptor | P35462 | D3R cells, DiscoveRx beta-arrestin luminescence, antagonist mode; hits give low values | max response, negative = inhibition, % | 360,000 compounds, 2.5% hits | AID 652054; in the data active = max response below about -50%; inconclusive = no clear call, values can overlap the other calls; also: % is scaled to controls: 0 for no effect and ±100 for the full control effect
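Cells expressing the human receptor were seeded at 1500 cells/well, incubated overnight at 37 degrees C in 5% CO2, then exposed to library compounds with dopamine controls for 90 minutes at 37 degrees C before luminescent detection.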
Numbers without * were called inactive; u = inconclusive; x = no result shown; ! = not active in a repeat. Unless noted, calls follow the shape of the dose curve; as a rule, active = well fitted inhibition curve with a large enough effect; inconclusive = small, poorly fitted or top-dose-only effect; inactive = flat fitted curve, though single readings scatter.

SMILES | IL-1B inflam inh | TDP1 cell noCPT | DRD3 agonist | ClpP mod | DT40 TDP1 CPT | D3 antag
Cc1ccc(S(=O)(=O)N[C@@H](CCCCN)C(=O)CCl)cc1 | -10.7 | 8.41µM*! | -11.9 | 0.4% | 8.41µM*! | 10.1
C=CCN1CCc2cccc3c2[C@H]1Cc1ccc(O)c(O)c1-3 | 1.6 | 18.4µM* | 116.3* | x | 16.4µM* | -23.7
CC(C)[C@H]1C(=O)O[C@@H]2CCN3CC=C(COC(=O)[C@](C)(O)[C@]1(C)O)[C@H]23 | 9.4 | -18.7% | 2.9 | -0.3% | u | 1.6
C/C=C1\NC(=O)[C@H](C)NC(=O)[C@@H](NC(=O)[C@H](Cc2ccc(O)cc2)NC(=O)[C@@H](NC(=O)/C(C)=C/C)C(C)C)[C@@H](C)OC(=O)[C@H](CCCc2ccc(O)cc2)NC(=O)[C@@H](CCC(=O)O)NC1=O | 17.7 | 0.7% | 4.4 | 2.9% | 0.7% | 10.7
CCCOP(=O)(OCCC)c1nc(-c2ccccc2)oc1NCc1ccccc1 | -115.5* | u | -8.6 | x | 23.1µM* | 4.6
COc1ccc2c(c1O)-c1cc(O)cc3c1[C@@H](C2)N(C)CC3 | x | -11.2% | x | x | 11.4% | x
C[C@]12CCC(=O)C=C1CC[C@@H]1[C@@H]2CC[C@]2(C)C(=O)CC[C@@H]12 | 5.2 | 18.4µM*! | 9.4 | -0.7% | u | 0.0
CC1CC[C@@]2(OC1)O[C@@H]1[C@@H](O)[C@H]3C4CC[C@H]5C[C@@H](O[C@@H]6O[C@H](CO)[C@H](O[C@@H]7O[C@H](CO)[C@@H](O)[C@H](O[C@@H]8OC[C@@H](O)[C@H](O)[C@H]8O)[C@H]7O[C@@H]7O[C@H](CO)[C@@H](O)[C@H](O[C@@H]8O[C@H](CO)[C@@H](O)[C@H](O)[C@H]8O)[C@H]7O)[C@H](O)[C@H]6O)[C@H](O)C[C@]5(C)C4CC[C@]3(C)[C@H]1[C@@H]2C (stereo partly specified) | x | 6.68µM* | x | x | 5.31µM* | x
CCCCn1nnnc1C(CCSC)N1CCC(n2c(=O)[nH]c3ccccc32)CC1 (stereo unspecified) | -3.9 | 9.2µM* | 4.4 | -1.2% | 11.6µM* | 94.8
O=C(Oc1ccccc1)N1CCC2(CCCN(Cc3ccccc3)C2)CC1 | x | u | x | x | 4.1% | x
COC(=O)C1=C(c2ccc(S(C)(=O)=O)cc2)C[C@@H]2CC[C@H]1N2C(=O)NCc1ccc(F)cc1 | 41.2 | -13.7% | -12.8 | 2.0% | -0.3% | -3.7
COc1ccc(CNC(=O)C2CCN(C(=O)c3cnn(-c4ccccc4)c3-n3cccc3)CC2)cc1 | x | 6.51µM* | -3.8 | -3.6% | 16.4µM* | x
CCOc1ccc(N=Cc2c(O)n(-c3cc(C)cc(C)c3)c(=O)[nH]c2=O)cc1 | 1.4 | -7.7% | -8.4 | x | -20.9% | -18.9
N#Cc1cc2c(nc1SCC(=O)Nc1ccc(Cl)c(C(F)(F)F)c1)C1CCN2CC1 | x | 11.6µM* | -9.2 | -5.6% | 20.6µM* | x
O=[N+]([O-])c1ccc(CN2CC=C(c3ccccc3)CC2)cc1 | -13.4 | u | -16.4 | x | -12.4% | -54.8*
O=C(Nc1cccc(Br)c1)c1c(O)c2c(n(Cc3ccccc3)c1=O)CCCC2 | 12.3 | -4.6% | 3.4 | -1.6% | 3.8% | 1.9
CCCCCn1c(CN2CCN(C(=O)OCC)CC2)nc2c1c(=O)n(C)c(=O)n2C | 23.8 | u | 1.6 | -1.0% | u | 0.4
Nc1nonc1C(=O)N/N=C/c1ccc([N+](=O)[O-])o1 | -87.2* | 9.2µM* | -8.0 | x | 7.31µM* | u
O=C1Nc2ccc(Cl)cc2C(c2ccccc2Cl)=NC1O (stereo unspecified) | x | -95.4% | 2.8 | x | u | x
COC(=O)C1=C(c2ccccc2OCc2ccccc2)C[C@@H]2CC[C@H]1N2C(=O)NCc1ccc(OC)c(OC)c1 | -7.9 | 20.6µM* | -6.0 | 0.9% | 16.4µM* | -10.7
CN1C(=O)N(C)C(=O)C2(Cc3cc(NC(=O)c4ccc(F)cc4)ccc3N3CCCC32)C1=O (stereo unspecified) | -1.2 | u | 2.3 | x | u | -4.5
CC1CC[C@@]2(NC1)O[C@@H]1C[C@H]3C4CC=C5C[C@@H](O)CC[C@]5(C)C4CC[C@]3(C)[C@H]1[C@@H]2C (stereo partly specified) | x | -24.1% | x | x | 11.8% | x
CC(=O)OC1(C)CC(C)C(=O)C(C(O)CC2CC(=O)NC(=O)C2)C1 (stereo unspecified) | -108.9* | 0.206µM* | -3.2 | 1.4% | 0.184µM* | 7.9
COC(=O)C1=C(c2ccc(OC(F)(F)F)cc2)C[C@@H]2CC[C@H]1N2C(=O)NC1CCCCC1 | -14.0 | 16.4µM* | 9.6 | -0.6% | u | 10.2
COC(=O)C1=C(c2cccc(OCc3ccccc3)c2)C[C@@H]2CC[C@H]1N2C(=O)NCCOc1ccc(OC)cc1 | -11.4 | u | 3.1 | -0.3% | 23.1µM* | -18.8
CN(C)CCCCCCN(C)C (tested in a mixture with another compound) | x | 2.8% | 8.4 | x | -6.0% | x
CC1(C)S[C@@H]2[C@H](N3C(=O)C(c4ccccc4)NC3(C)C)C(=O)N2[C@H]1C(=O)O (stereo partly specified) | x | -12.7% | -24.8 | x | 2.5% | x
